Experimental findings from PubChem BioAssay (NCATS) are described below.

Results filed as inconclusive are left out. A number with no mark means an inactive call. Calls of active or inactive are those of the source. Calls follow the shape of the dose curve; as a rule, active = well fitted inhibition curve with a large enough effect; inconclusive = small, poorly fitted or top-dose-only effect; inactive = flat fitted curve, though single readings scatter.
Potency is read from the fitted curve at half-maximal effect.

For this assay, the system named is DIV14. Description: qHTS profiling for inhibitors of Plasmodium falciparum proliferation (AID 504749). Also: nearly all actives have a fitted effect of over 60% in size.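 As to activity, negative = inhibition: 0% = DMSO vehicle and full inhibition = artemisinin control.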 As to conditions: P. falciparum in erythrocytes, SYBR Green DNA, 72 h; series mostly up to 28.7 µM; activity, negative = inhibition: at the top concentration. Summed up:
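Infected RBCs, 0.3% parasitemia/2.5% Hct final; cpd 72 h, 37 C, 5% CO2; lysis buffer with saponin/triton/SYBR Green I, o/n RT dark; FI 485/535; norm. to artemisinin (0.29 uM) and DMSO.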
Background: Quantitative high-throughput screening tests each substance at several concentrations.
With `NCC(=O)CCC(=O)O`, the “activity, negative = inhibition” value is -6.79%.

Take `Oc1ccc(C(O)CNCCCCCCNCC(O)c2ccc(O)c(O)c2)cc1O` (stereo not drawn): the Potency is 10.7 µM (active).

For the compound `CSc1ccc2c(c1)N(CCC1CCCCN1C)c1ccccc1S2` (stereo not drawn), the Potency was 10.7 µM (active).

Regarding `COc1ccc2[nH]c(S(=O)Cc3ncc(C)c(OC)c3C)nc2n1` (stereo not drawn), the Potency is 3.38 µM (active).

For the compound `COCCOC(=O)C1=C(C)NC(C)=C(C(=O)OC/C=C/c2ccccc2)C1c1cccc([N+](=O)[O-])c1` (stereo not drawn), the Potency was 13.5 µM (active).

As to `CNCCC(Oc1ccc(C(F)(F)F)cc1)c1ccccc1` (stereo not drawn), the Potency is 3.01 µM (active).

In the case of `CN(C)CCCN1c2ccccc2Sc2ccc(Cl)cc21`, the Potency is 3.01 µM (active).

Take `CC(CN1c2ccccc2Sc2ccccc21)N(C)C` (stereo not drawn): the “activity, negative = inhibition” value is -7.46%.

Regarding `OCCN1CCN(CCCN2c3ccccc3Sc3ccc(Cl)cc32)CC1`, the Potency was 5.73 µM (active).

Consider `C#CCN(C)Cc1ccccc1`, for which the “activity, negative = inhibition” value was -1.47% [at 12.8 µM].

As to `O=C1c2c(O)cccc2Cc2cccc(O)c21`, the “activity, negative = inhibition” value was -7.77%.

Turning to `c1ccc(CN(CC2=NCCN2)c2ccccc2)cc1`, the Potency was 6.75 µM (active).

`CSc1ccc2c(c1)C(N1CCN(C)CC1)Cc1ccccc1S2` (stereo not drawn): the Potency was 10.7 µM (active).

As for `CCCCN1CCCC[C@H]1C(=O)Nc1c(C)cccc1C`, the “activity, negative = inhibition” value was -17.2%.

Regarding `CN1CCCCC1CCN1c2ccccc2Sc2ccc(S(C)=O)cc21` (stereo not drawn), the Potency is 7.57 µM (active).

Take `CC(C(O)c1ccc(O)cc1)N1CCC(Cc2ccccc2)CC1` (stereo not drawn): the Potency was 13.5 µM (active).

With `CCN(CC)CCNC(=O)c1c(C)[nH]c(/C=C2\C(=O)Nc3ccc(F)cc32)c1C`, the Potency is 4.78 µM (active).

Consider `CC(C)(C)C(=O)C(Oc1ccc(Cl)cc1)n1ccnc1` (stereo not drawn), for which the Potency was 13.5 µM (active).
